The panel holds about 79,000 compounds, 15% with a hit somewhere; the sample as a whole holds those more often. A number with no mark means an inactive call. Active and inactive are the calls of the source. Cut-off read from the data, not from the text of the source: active = growth inhibition above about 70%; inactive = the rest.
Assay: NCI Yeast Anticancer Drug Screen. Data for the rad50EPP+ strain (AID 151);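 note: 0% = growth of vehicle-treated control cultures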
Details: S. cerevisiae rad50 mutant strain, hits give high values
Description: Growth inhibition of yeast strains with defined genetic alterations is measured as a screen for potential anti-cancer activity. Selected strains with alterations in DNA damage repair or cell cycle control were exposed to compounds and growth inhibition was measured relative to vehicle treated controls. The strain used in this assay is rad50EPP+

| SMILES | growth inhibition (at 1.2 µM) [%] | growth inhibition (at 3.7 µM) [%] | growth inhibition (at 11.0 µM) [%] | growth inhibition (at 33.0 µM) | growth inhibition (at 100.0 µM) |
| --- | --- | --- | --- | --- | --- |
| O=S(=O)(c1cccc(C(F)(F)F)c1)N1c2ccccc2-n2cccc2C1c1cccnc1 (stereo not given) | -73 | -45 | -54 | -57% | -46% |
| CC1=CC(C)(C)SC(SSSC2=NC(C)=CC(C)(C)S2)=N1 | -1 | -1 | 0 | 2% | 31% |
| COc1ccccc1/C=C\C(=O)C1COCN1 (stereo not given) | 11 | 20 | 42 | 73% (active) | 92% (active) |
| COc1ccc(N=c2cc(-c3ccccc3)oc3ccccc23)cc1 | -1 | -3 | -5 | -2% | 16% |
| COc1cc(OC)c(CSCC(NC(=O)OCC2c3ccccc3-c3ccccc32)C(=O)O)c(OC)c1 (stereo not given) | -2 | -2 | -1 | 0% | -3% |
| CN(CCOc1ccc(Cl)cc1)CCOc1ccc(Cl)cc1 | 4 | 7 | 7 | 3% | 56% |
| O=C(NCCCCN(CCCNC(=O)C(F)(F)F)Cc1ccccc1)C(F)(F)F | 5 | -6 | 4 | -2% | -18% |
| O=[N+]([O-])c1ccc2nc(=S)[nH]n2c1 | 0 | 6 | 20 | 46% | 87% (active) |

Reference: PubChem BioAssay (NCI)
